# Screening data: PubChem, National Center for Advancing Translational Sciences (NCATS)
# A selection: hits, their analogues and other compounds. The true share with any hit is near 0.87%.
# TDP1 block: inhibitors of human tyrosyl-DNA phosphodiesterase TDP1. Q9NUW8. Potency, µM (series often up to 130 µM), for inactives: top-dose activity change, negative = inhibition, hits mostly inhibitors. recombinant TDP1, AlphaScreen DNA substrate cleavage. hit rate 0.28% among 350,000. AID 485290; note: nearly all actives have a fitted effect of over 40% in size
#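 Tdp1 1 nM final; 15 min RT w/ cpd; substrate 15 nM, 5 min; beads 10 ug/ml, 10 min; AlphaScreen read. Neg ctrl: no enzyme.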
# GCN5L2 inh: inhibitors of human GCN5L2 histone acetyltransferase; Q92830; GCN5L2 HAT assay, ThioGlo1 CoA-SH fluorescence; Potency, µM (highest dose often 58.9 µM), inactives show at the highest dose activity change, negative = inhibition, most hits filed as inhibitors; hit rate 0.21% among 390,000
#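 ThioGlo1-coupled HAT assay: 20nM GCN5L2, 70uM acetyl-CoA, 75uM H3(1-25) peptide, pH 7.5. Fluorescence read at 340/540nm at start and after 20 min at room temperature.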
# APE1 inh: APE1 (human) endonuclease inhibition. P27695. recombinant APE1, TAMRA/BHQ-2 abasic DNA cleavage fluorescence. Potency, µM (doses to about 65.8 µM), for the others: at the highest dose activity change, negative = inhibition, most hits filed as inhibitors. hit rate 0.35% among 350,000. AID 2517;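 note: plate controls were vehicle for no effect and reference inhibitor for full effect; nearly all actives have a fitted effect of over 55% in size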
#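 APE1 at 0.75 nM preincubated 15 min at room temperature with compound. Reaction then started with 50 nM double-stranded THF-abasic substrate labelled with TAMRA/BHQ-2, and 525/598 nm fluorescence read kinetically. Activity taken as third-minus-first read difference, normalized to DMSO and NSC13755 controls.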
# BLM helicase inh: inhibitors of human Bloom syndrome helicase BLM; recombinant BLM DNA unwinding, fluorescence dequenching; Potency, µM (series often up to 56.1 µM), inactives show top-dose activity change, negative = inhibition, hits mostly inhibitors; hit rate 0.2% among 350,000; AID 2528;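 note: plate controls were vehicle for no effect and no enzyme for full effect; nearly all actives have a fitted effect of over 35% in size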
# Target sequence (P54132 whole entry, looked up): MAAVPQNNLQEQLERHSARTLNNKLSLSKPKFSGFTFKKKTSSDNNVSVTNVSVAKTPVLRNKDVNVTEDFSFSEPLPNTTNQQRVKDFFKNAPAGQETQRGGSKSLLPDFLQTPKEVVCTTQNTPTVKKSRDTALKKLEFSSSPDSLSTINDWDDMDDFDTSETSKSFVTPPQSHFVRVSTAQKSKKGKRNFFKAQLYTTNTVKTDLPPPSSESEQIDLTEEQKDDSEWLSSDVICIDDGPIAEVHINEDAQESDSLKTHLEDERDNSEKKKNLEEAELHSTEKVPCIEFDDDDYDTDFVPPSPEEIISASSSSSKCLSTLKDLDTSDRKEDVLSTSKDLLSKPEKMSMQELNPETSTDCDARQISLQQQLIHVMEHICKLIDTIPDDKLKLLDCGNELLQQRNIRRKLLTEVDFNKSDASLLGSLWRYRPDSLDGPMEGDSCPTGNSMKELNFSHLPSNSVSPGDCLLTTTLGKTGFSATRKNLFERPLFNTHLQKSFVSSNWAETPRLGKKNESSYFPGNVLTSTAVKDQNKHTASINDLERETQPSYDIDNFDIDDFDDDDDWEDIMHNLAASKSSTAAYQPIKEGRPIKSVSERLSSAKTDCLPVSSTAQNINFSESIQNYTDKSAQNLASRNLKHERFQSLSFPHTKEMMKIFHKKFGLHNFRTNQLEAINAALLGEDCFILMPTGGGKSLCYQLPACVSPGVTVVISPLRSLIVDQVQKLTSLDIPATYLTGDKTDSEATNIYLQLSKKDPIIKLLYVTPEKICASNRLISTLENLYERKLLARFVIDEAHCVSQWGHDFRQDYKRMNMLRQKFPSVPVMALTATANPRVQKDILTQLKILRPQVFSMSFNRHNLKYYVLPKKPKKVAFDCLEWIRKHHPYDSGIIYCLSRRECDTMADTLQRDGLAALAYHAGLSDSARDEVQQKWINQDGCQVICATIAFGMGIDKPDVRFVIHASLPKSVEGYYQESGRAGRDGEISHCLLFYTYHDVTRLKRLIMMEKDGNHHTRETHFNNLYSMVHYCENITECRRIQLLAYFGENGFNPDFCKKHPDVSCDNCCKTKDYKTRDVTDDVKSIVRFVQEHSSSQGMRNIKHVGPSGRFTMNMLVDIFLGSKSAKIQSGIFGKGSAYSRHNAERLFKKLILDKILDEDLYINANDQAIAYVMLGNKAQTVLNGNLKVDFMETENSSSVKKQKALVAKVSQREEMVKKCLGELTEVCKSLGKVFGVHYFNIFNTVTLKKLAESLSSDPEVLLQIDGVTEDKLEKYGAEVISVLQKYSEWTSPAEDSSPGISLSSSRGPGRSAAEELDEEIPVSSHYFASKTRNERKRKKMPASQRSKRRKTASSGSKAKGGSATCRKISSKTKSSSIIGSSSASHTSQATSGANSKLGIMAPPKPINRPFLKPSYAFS
# RGS4 inhibitor: inhibitors of human regulator of G protein signaling 4; P49798; Transcreener GDP fluorescence polarization, RGS4-accelerated GTP hydrolysis; Potency, µM (highest dose often 114 µM), inactives show at the top dose activity change, negative = inhibition, most hits filed as inhibitors; hit rate 0.039% among 390,000; note: nearly all actives have a fitted effect of over 75% in size
#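 MLSMR compounds (23 nl, pin-transferred) preincubated 10 min at room temperature with a 500nM (2x) first reagent, then RGS4 at 900nM (2x) plus Transcreener GDP mix added; fluorescence polarization (620/688 nm) read before and after 90 min at 30 °C.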
# RECQ1 helicase: RECQ1 (human) helicase inhibition; P46063; RECQ1 DNA unwinding, red fluorescence kinetic read; Potency, µM (titrated, usually from 57.3 µM), for the others: at the top dose activity, negative = inhibition, hits mostly inhibitors; hit rate 0.54% among 240,000;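 note: plate controls were vehicle for no effect and no enzyme for full effect; nearly all actives have a fitted effect of over 30% in size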
#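 RECQ1T1 50 nM; forked duplex (20 bp + 30-nt ss tails) 200 nM, ATP 2 mM final; pH 8.0, 2 mM MgCl2, 2.5 ug/ml poly(dI-dC); 15 min compound preincubation; discontinuous kinetic read over 2 h at RT.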
# Numbers without * were called inactive; i = inactive; ? = inconclusive; · = not tested or not shown; ! = a repeat was not active; [ ] = remark or other dose. Calls come from the whole dose curve; as a rule, active = well fitted curve in the direction sought with a large enough effect; inconclusive = small, poorly fitted or top-dose-only effect, or another doubt; inactive = no such curve, though single readings can be large; an effect the other way counts as inactive or inconclusive. Unless noted, % is set by controls: 0 for no effect and ±100 for the full control effect; potency is the fitted concentration of half-maximal effect.
SMILES,TDP1 block,GCN5L2 inh,APE1 inh,BLM helicase inh,RGS4 inhibitor,RECQ1 helicase
O=C(O)CSc1c2c(nc3cc(C(=O)Nc4ccc(F)c(Cl)c4)ccc13)CCCC2,56µM*,-21%,-45%,-23%,-20%,·
O=c1[nH]c(=O)n([C@@H]2O[C@H](CO)[C@@H](O)[C@H]2O)cc1Br,8%[56.1 µM],-10%,15%,2%,-27%[56.9 µM],i
CCN(CC)C1=CC2=CC(=C(C#N)C#N)CCC2CC1 (stereo not drawn),1%,0%,1%,-29%,6%,11%
Cc1ccc(C)c(-n2sc3ccc(F)cc3c2=O)c1,0%,3.5µM*,17%,·,-142%,·
Cc1[nH][nH]c(=O)c1C(c1ccc(-c2cccc(C(=O)O)c2)o1)c1c(C)[nH][nH]c1=O,8.9µM*,0%,18µM*,-1%,-20%,?
NC(=O)c1ccc(NC(=O)COC(=O)c2cc3c(s2)CCC3)cc1,7.1µM*,-15%,3µM*,·,-10%,·
CNCc1ccccc1Sc1ccc(O)c(O)c1,·,-5%,32µM*,-2%,-29%,?
CCN(CC)C(=S)SCC(=O)Nc1ccc(F)cc1,-4%,3.5µM*,-5%,-2%,-16%,-1%
NC(=S)NN=Cc1ccc(-c2ccc(S(=O)(=O)Nc3ncccn3)cc2)o1,10µM*,?,-28%,·,-36%,·
CCCCCCn1cc(C(=O)O)c(=O)c2ccccc21,5%,-4%,0%,-1%,-23%,-7%
CCCCn1c(C)cc2c(c1=O)C1O[C@](c3ccc(OC)cc3)(Cc3cc(OC)c(OC)cc31)O2,·,0%[12.7 µM],4.3µM*,-11%[12.4 µM],·,·
Cc1ccc2c(C)cc[n+](CCCS(=O)(=O)[O-])c2c1,2%,-3%,2%,-3%,-32%,0%
CN(Cc1ccco1)c1ccnc(-c2ccoc2)n1,3.5µM*,?,9%,-5%,·,-12%
O=C(CNC(=O)c1ccc2cc[nH]c2c1)OC(C(=O)Nc1cc(C(F)(F)F)ccc1Cl)c1ccccc1 (stereo not drawn),1%,·,·,·,·,·
CCOc1ccc2noc3c2c1C(=O)c1ccccc1-3,5%,-22%,-4%,-6%,-17%,i
Cc1ccc(Nc2c(-c3ccccc3O)nc3cc(C)ccn23)cc1,10%,25µM*,·,-8%,9%,·
Cc1cc(C)c2nc(C)cc(N/N=C/c3ccc(O)cc3)c2c1,·,-11%,?,32µM*,-39%[56.9 µM],·
COc1ccc(C2Nc3ccccc3C(=O)N2Cc2ccccc2)cc1COc1ccc(NC(=O)c2ccccc2)cc1 (stereo not drawn),0%,·,·,·,·,·
O=C(CSc1nc(NS(=O)(=O)c2ccccc2)cc(=O)[nH]1)Nc1cccc(C(F)(F)F)c1,1%,?,-12%,-8%,-11%,·
CN(C)CCNC(=O)c1ccc(-n2c(-c3ccccc3)cc3c2CCCC3)cc1,4%,-3%,·,-8%,9%,·
CC(C)(C)OC(=O)N1C=CCC1CN1C(=O)COCC1=O (stereo not drawn),3%,·,2%,2%,-5%,0%
CS(=O)(=O)Nc1cccc(-c2cc(F)c(S(=O)(=O)N3CCN(S(=O)(=O)c4ccc5c(c4)OCCO5)CC3)cc2F)c1,-5%,·,·,·,·,·
O=C(O)CC(NCc1ccco1)C(=O)OCC1CCCO1 (stereo not drawn),4%,0%,13%,-1%,16%,-15%
COc1cccc(C2CC(=O)N3CN(c4cccc(Cl)c4C)CSC3=C2C#N)c1OC (stereo not drawn),5%,22µM*,-2%,-4%,?,-3%
CC1(C)S[C@@H]2[C@H](NC(=O)[C@H](N)c3ccccc3)C(=O)N2[C@H]1C(=O)O,22µM*!,-10%,10µM*!,?,-6%,20µM*!
SMILES,TDP1 block,GCN5L2 inh,APE1 inh,BLM helicase inh,RGS4 inhibitor,RECQ1 helicase
CC(C)CCCC(C)CCCC(C)CCCC(C)C(=O)O (stereo not drawn),2%,11µM*,-1%,?,·,-11%
C=CCn1c(SCc2nc3sc(C(=O)O)c(C)c3c(=O)[nH]2)nnc1-c1ccc(C(C)(C)C)cc1,20µM*,-1%,?,-5%,-45%,-2%
O=C(Nc1ccccc1F)c1coc(=O)c(Br)c1,20µM*,-23%,?,68%,-10%,?
O=C(O)CCCCCNC(=O)CSc1nnc(-c2ccc([S+](=O)([O-])N3CCCC3)cc2)n1-c1ccccc1,·,·,43%,·,·,·
O=C(O)CC12CC3CC(C1)CC(n1ncc(NCc4ccc5c(c4)OCO5)c(Cl)c1=O)(C3)C2,0%,-3%,-9%,-3%,·,40µM*
CCCCCCCCCCCCCCSCC(=O)O,8%,10µM*,-8%,·,39%[56.9 µM],-8%
CC(C)CN(C(=O)COC(=O)c1ccc(C#N)cc1)C1CCS(=O)(=O)C1 (stereo not drawn),2%,3%,45%,·,16%,·
CCc1c2c(nc3cccc(OC)c13)OC(CC)C2 (stereo not drawn),7%,·,-2%,-9%,·,9%
CC(c1ccco1)N(C)c1ncnc2ccc(-c3ccc4c(c3)OCO4)cc12 (stereo not drawn),1%,·,·,·,·,·
CCOc1ccccc1NC(=O)CN1CCCCCC1,14µM*,1%,7%,-8%,-5%,·
O=S1(=O)N=C(Oc2ccccc2C(F)(F)F)c2ccccc21,3%,·,·,·,·,·
CC(C)(C)OC(=O)NCc1nnc(-c2nc3ccccc3[nH]2)o1,-5%,·,·,·,·,·
Cc1ccc(S(=O)(=O)NNc2ccccc2)cc1,13%,28µM*,5%,-3%,?,-6%
CC1(C)CC2CC(C)(CN2S(=O)(=O)c2cccc(C(N)=O)c2)C1 (stereo not drawn),-5%,-1%,-10%,·,2%,·
CC[n+]1c(/C=C/C=C2/N(C)c3ccccc3C2(C)C)sc2ccccc21,·,28µM*,·,·,21µM*,·
Cn1c2cc(S(C)(=O)=O)sc2c2cnn(Cc3ccccc3F)c(=O)c21,1%,·,·,·,·,·
COc1cc(C2CC(=O)Oc3ccc(O)cc32)cc(OC)c1OC (stereo not drawn),-4%,-11%[88.6 µM],-5%,-1%[75.6 µM],·,i
